Source: PubChem
In the library only some 10% were active in any assay of this set; here they are far more common.
Luc counter: Counterscreen for Luciferase (Kinase-Glo TM) Inhibition | Luciferin 4-monooxygenase (Photuris pensylvanica), Q27757 | Kinase-Glo luciferase, ATP luminescence, 8 min | Potency, µM (highest dose often 38.3 µM), inactives show at the highest dose activity change, negative = inhibition, most hits filed as inhibitors | 200,000 compounds, 0.28% hits | AID 1379, 2008; active = well fitted inhibition curve with a large enough effect; inconclusive = small, poorly fitted or top-dose-only effect; also: potency is read from the fitted curve at half-maximal effect; nearly all actives have a fitted effect of over 60% in size
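Inhibition of Kinase-Glo luciferase light generation was assessed at 10 uM ATP in pH 7.2 imidazole buffer, with luminescence measured after eight minutes at ambient temperature.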
HPGD block: qHTS Assay for Inhibitors of HPGD (15-Hydroxyprostaglandin Dehydrogenase); 150,000 compounds, 4.3% hits; purified HPGD, NADH fluorescence kinetic, PGE2 substrate; Potency, µM, for the others: top-dose activity change, negative = inhibition, usual class: inhibitors; also: potency is read from the fitted curve at half-maximal effect
Target sequence (P15428 whole entry, looked up): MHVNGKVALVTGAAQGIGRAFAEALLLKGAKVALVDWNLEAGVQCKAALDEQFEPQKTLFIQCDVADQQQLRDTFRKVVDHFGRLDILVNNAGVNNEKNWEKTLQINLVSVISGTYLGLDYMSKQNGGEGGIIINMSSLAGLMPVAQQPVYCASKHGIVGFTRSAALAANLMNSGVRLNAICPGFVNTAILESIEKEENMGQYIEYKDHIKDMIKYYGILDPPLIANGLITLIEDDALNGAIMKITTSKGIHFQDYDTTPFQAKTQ
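20 nM HPGD preincubated 15 min at room temperature with compound in 50 mM Tris-HCl pH 8, 0.01% Tween 20. Started with 1 mM NAD+ and 30 uM prostaglandin E2; NADH fluorescence (360/450 nm) read 5 times over 30-s intervals, last minus first.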
ALDH1A1 inh: qHTS Assay for Inhibitors of Aldehyde Dehydrogenase 1 (ALDH1A1); Aldehyde dehydrogenase 1A1 (Homo sapiens), P00352; Purified ALDH1A1, NADH fluorescence, propionaldehyde substrate; Potency, µM (top dose mostly 75.3 µM), for the others: at the top dose activity, negative = inhibition, hits mostly inhibitors; 220,000 compounds, 7.3% hits; AID 1030, 2008;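 also: potency is read from the fitted curve at half-maximal effect; plate controls were no enzyme wells and a reference inhibitor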
Target sequence (P00352 whole entry, looked up): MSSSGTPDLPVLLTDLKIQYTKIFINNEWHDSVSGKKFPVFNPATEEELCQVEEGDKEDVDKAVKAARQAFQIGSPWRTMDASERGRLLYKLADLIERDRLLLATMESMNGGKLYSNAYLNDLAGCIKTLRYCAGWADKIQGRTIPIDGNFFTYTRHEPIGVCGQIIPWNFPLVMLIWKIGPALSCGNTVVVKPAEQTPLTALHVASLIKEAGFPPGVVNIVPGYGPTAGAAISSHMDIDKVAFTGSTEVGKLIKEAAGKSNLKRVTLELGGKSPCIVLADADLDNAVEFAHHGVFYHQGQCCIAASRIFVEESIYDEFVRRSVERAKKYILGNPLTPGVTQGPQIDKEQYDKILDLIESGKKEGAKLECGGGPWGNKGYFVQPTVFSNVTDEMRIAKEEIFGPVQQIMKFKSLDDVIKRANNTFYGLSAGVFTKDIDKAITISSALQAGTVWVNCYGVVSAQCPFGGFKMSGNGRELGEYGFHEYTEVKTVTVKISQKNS
LMNA splice mod: qHTS Assay for Modulators of Lamin A Splicing. HeLa LMNA splicing GFP/RFP minigene ratio, 48 h. Potency, µM (top dose mostly 46.1 µM), for the others: at the highest dose ratio change, negative = inhibition, actives largely listed as inhibitors. 200,000 compounds, 0.01% hits. AID 1487, 2009; active = well fitted inhibition curve with a large enough effect in the signal ratio, with a control signal flat, not every such curve was filed as active; inconclusive = small, poorly fitted or top-dose-only effect, or effect the other way, or a change in a side signal; the % refers to the signal ratio; also: potency is read from the fitted curve at half-maximal effect
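Read-out is the ratio of GFP to DsRed2 object intensity, acquired by 488 nm laser-scanning cytometry on HeLa lamin A-EGFP minigene reporter cells. Compound incubation 48 hrs at 37 °C in Opti-MEM with 2% FBS; DMSO 0.5% final.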
PNC inhibitor: High Content Assay for Compounds that inhibit the Assembly of the Perinucleolar Compartment | PC3M PTB-GFP, PNC prevalence imaging, 16 h; stronger effect = lower value | activity change (PNC), negative = inhibition, % at 10 µM | 140,000 compounds, 3.1% hits;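 active = readout at or below -70, meaning at least 70% loss of cells showing the perinucleolar compartment, a nuclear body marking cancer cells; inconclusive = readout between -30 and a set limit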;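 also: plate controls were DMSO wells for no effect and camptothecin positive control wells for full effect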
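PC3M cells stably expressing PTB-GFP, 750–1000 cells/well, treated 16 h at 37 °C with compound (23 nl of library stock), in duplicate. After paraformaldehyde fixation and Hoechst stain, imaged at 20x; PNC prevalence scored by image analysis.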
The depositor's hits bear a star; ? = inconclusive; nt = not tested or not shown; [ ] = remark or other dose. Unless noted, calls follow the shape of the dose curve; as a rule, active = well fitted inhibition curve with a large enough effect (not every such curve was filed as active); inconclusive = small, poorly fitted or top-dose-only effect, or another doubt; inactive = no such curve, though single readings can be large or run the other way. Unless noted, % is scaled to controls: 0 for no effect and ±100 for the full control effect.

SMILES | Luc counter | HPGD block | ALDH1A1 inh | LMNA splice mod | PNC inhibitor
C=CCN1C(=O)C(CC(=O)Nc2ccc(C)cc2)SC1=Nc1c(C)n(C)n(-c2ccccc2)c1=O (centres undefined) | -1% | -5% | 2% | -4% | 11
COc1ccc(C(=O)Oc2ccc(C(C)=O)cc2)c(OC)c1 | 1% | -1% | 7% | 2% | -83*
C=CC[C@@H]1[C@H](O)CC[C@@]2(C)[C@H]1CC[C@@H]1[C@@H]2CC[C@]2(C)C([C@H](C)CCCC(C)C)CC[C@@H]12 (some centres undefined) | nt | nt | 9% | nt | nt
O=C(Cn1c(=O)oc2cc(S(=O)(=O)N3CCCC3)ccc21)NCc1ccccn1 | 2% | -6% | 18µM* | -8% | ?
COc1ccc(N2C(N)=C(C#N)C(c3cc(CN4CCOCC4)cs3)C3=C2CCCC3=O)cc1 (centres undefined) | nt | nt | nt | -13%[46 µM] | nt
Cn1c2c(c(=O)n(C)c1=O)C(C(F)(F)F)(C(F)(F)F)N=C(C1CCCCC1)N2 | 1% | -1% | 7% | 15% | -93*
Cc1cc2c(n1-c1ccc(C(=O)NCc3ccccc3Cl)cc1)CCCC2 | nt | nt | nt | -5%[46 µM] | nt
O=C(NC(=S)Nc1ccc(N2CCCCC2)cc1)c1ccc2c(c1)OCCO2 | 2% | 28µM* | 10µM* | ? | 19
Fc1ccccc1Cn1nnc2c(NCc3ccccn3)ncnc21 | 0% | -21% | ? | -3% | 28
O=C(CSc1ncnc2ccccc12)c1ccco1 | -20% | nt | 11µM* | nt | nt
CSc1nsc(/C=C/Nc2ccc(C(=O)O)cc2)c1C#N | -4% | nt | 10µM* | 17%[9.22 µM] | nt
N[C@@H](C(=O)O)[C@H](CC(=O)O)c1ccc(Cl)cc1 | 2% | -6% | 9% | nt | nt
Cc1nc2cnc(N3CCN(C)CC3)nc2n(Cc2ccc(F)cc2)c1=O | nt | nt | ? | 1% | nt
CCc1cc2c(=O)c(-c3nc4ccccc4n3C)c(C(C)C)oc2c(CN2CCN(C)CC2)c1O | 1% | ? | ? | ? | -104*
Cc1occc1C(=O)NCc1ccccc1 | -4% | -21% | -2% | -4% | 16
Cc1ccc2[nH]c(=O)c3cc(C(=O)N(C)Cc4ccco4)sc3c2c1 | -1% | ? | ? | 7% | 7
Cc1ccc(CC(=O)N2CCN(C(=O)c3ccco3)CC2)cc1 | -1% | nt | ? | 3%[46 µM] | nt
CC(C)(C)SCCNC(=O)c1ccc(Cl)c([N+](=O)[O-])c1 | -5% | 28µM* | ? | -5% | 57
CCCN1C(=O)/C(=C\c2ccncc2)SC1=Nc1ccccc1 | -6% | 32µM* | -3% | ? | ?
CCCCOc1ccc(C(=O)NC(=S)Nc2ccc(CN3CCOCC3)cc2)cc1 | -9% | 1% | -7% | -7% | 37
O=C(NCCc1ccccc1)c1ccc2c(c1)nc1n2CCOC1 | nt | nt | nt | -1%[46 µM] | nt
COc1ccc(CN2CCN(C(=O)c3cc(OC)c(OC)c(OC)c3)CC2)cc1OC | -2% | -3% | -12% | -11% | -100*
O=C(/C=C/c1ccco1)NC(=S)Nc1ccccc1N1CCOCC1 | 7% | -24% | ? | 3% | -109*
Cc1cc(C)c(-c2c(O)c3cccc4c3n(c2=O)CCC4)c(C)c1 | 5% | ? | -1% | -12% | -100*
c1ccc(COc2ccc(Nc3ncnc4nc[nH]c34)cc2)cc1 | -7% | 16µM* | -14% | 21% | -10
SMILES | Luc counter | HPGD block | ALDH1A1 inh | LMNA splice mod | PNC inhibitor
COc1ccc(Oc2cnn(-c3ccccc3)c(=O)c2Br)cc1 | -2% | nt | 25µM* | nt | nt
O=C(CN1CCOCC1)N1CCc2ccccc2C(c2ccccc2)C1 (centres undefined) | 1% | -13% | 14µM* | ? | 24
CC(=O)OC[C@@H]1O[C@H](CCON=C(C)C)C=C[C@@H]1OC(C)=O | nt | nt | 3%[13.5 µM] | nt | nt
Cc1nc2ccc(S(=O)(=O)NCC(=O)N3CCc4ccccc43)cc2s1 | -7% | 0% | 13% | 3% | 32
COC(=O)Cc1[nH]n(-c2nc3ccccc3s2)c(=O)c1C(C)=O | ? | -17% | ? | -7% | -19
Cc1ccc2c(c1)N(C(=O)N1CCC(C(=O)NC3CCCCCC3)CC1)CC(C)O2 (centres undefined) | nt | nt | nt | -1%[46 µM] | nt
COc1cccc(-c2nc(NCc3cccnc3)c3ccccc3n2)c1 | nt | nt | 0% | ? | nt
Cc1ccc(C(=O)N[C@H](C(=O)OCc2cc(=O)oc3cc(C)ccc23)C(C)C)cc1 | 0% | -11% | 3% | -6% | 22
O=C(COc1ccc([N+](=O)[O-])cc1)N(Cc1ccccc1)Cc1ccccc1 | 2% | -3% | 14µM* | ? | 23
Cc1sc(NC(=O)c2sc3nc4c(C)cccc4cc3c2N)c(C#N)c1C | -5% | 7.1µM* | 2.8µM* | 1% | ?
COc1ccccc1NS(=O)(=O)c1cc(NC(=O)c2cccs2)ccc1N1CCCCC1 | -2% | -17% | -13% | ? | -8
O=C(NCc1n[nH]c(=S)n1-c1ccc(Br)cc1)c1ccc(S(=O)(=O)N2CCCC2)cc1 | 0% | nt | ? | nt | nt
O=P(O)(CN1CCCCC1)C1CCCCC1O (centres undefined) | -5% | -1% | 4% | nt | nt
Cc1ccc(NC(=O)CSc2nc(N)c3c4c(sc3n2)CSC(C)(C)C4)cc1 | -5% | -29% | -11% | ? | -93*
CC(C)(C)c1cc(NC(=O)COC(=O)c2ccc3c(=O)n4c(nc3c2)CCC4)n(-c2ccccc2)n1 | -2% | -23% | 4µM* | -9% | -20
O=C(NC(=S)NNC(=O)[C@H]1C[C@@H]1c1ccccc1)c1cccc(F)c1 | nt | nt | 22µM* | nt | nt
CCOc1ccccc1OCCCOc1ccc([N+](=O)[O-])cc1Cl | 1% | -6% | ? | ? | -11
O=C(CSc1nnc(Cn2nnc(-c3ccccc3)n2)n1-c1ccccc1)Nc1ccc(F)cc1 | 0% | -1% | ? | 1% | ?
CN(C)S(=O)(=O)c1ccc(C(=O)Nc2ccc(CCC(=O)N3CCCC3)cc2)cc1 | 4% | 16µM* | 22µM* | -9% | ?
CCCC(C)C(=O)Nc1ccncc1 (centres undefined) | 4% | -10% | 3% | -8% | -100*
CCOC(=O)CNC(=O)CSc1ncnc2c1nnn2-c1ccc(F)cc1 | -2% | -14% | 9% | -9% | -100*
CC1CCCN(C(c2cccs2)c2nnnn2Cc2ccccc2)C1 (centres undefined) | 2% | -18% | 3.2µM* | 14% | 15
COCCNC(=O)CN1C(=O)CCn2nc(-c3cn(C)c4ccccc34)cc21 | nt | nt | nt | 5%[46 µM] | nt
CCN=C1SC(CC(=O)NCCc2ccc(OC)c(OC)c2)C(=O)N1CC (centres undefined) | -7% | -4% | 20µM* | 11% | 10
